Test results from the supplement of paper PMC8728848.
About 410 targets per protein were measured; listed, in parts, are those with the strongest signals and a random draw of the rest.

Key:
Assay in all cases: glycan array binding signal (z-score within array); higher = stronger binding
Details in all cases: glycan notation: IUPAC condensed, linker removed
Fuc(a1-2)Gal = target: Fuc(a1-2)Gal
How it was run: (§1)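 The Consortium for Functional Glycomics database supplied 3228 glycan arrays, of which those lacking an available protein sequence were dropped. The binding signal, a within-array Z-score, was averaged across arrays of the same protein sequence and across linkers. Negative scores can be read as non-binding.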

Fuc(a1-2)Gal(b1-3)GalNAc = target: Fuc(a1-2)Gal(b1-3)GalNAc
How it was run: as §1

[1] = target: Fuc(a1-2)Gal(b1-4)GlcNAc(b1-2)[Fuc(a1-2)Gal(b1-4)GlcNAc(b1-4)]Man(a1-3)[Fuc(a1-2)Gal(b1-4)GlcNAc(b1-2)Man(a1-6)]Man(b1-4)GlcNAc(b1-4)GlcNAc
How it was run: as §1

[2] = target: Fuc(a1-2)Gal(b1-4)GlcNAc6S
How it was run: as §1

[3] = target: Fuc(a1-2)Gal6S(b1-3)GlcNAc6S
How it was run: as §1

[4] = target: Fuc(a1-2)[Gal(a1-3)]Gal(b1-3)GlcNAc(b1-2)Man(a1-3)[Fuc(a1-2)[Gal(a1-3)]Gal(b1-3)GlcNAc(b1-2)Man(a1-6)]Man(b1-4)GlcNAc(b1-4)[Fuc(a1-6)]GlcNAc
How it was run: as §1

[5] = target: Fuc(a1-2)[Gal(a1-3)]Gal(b1-3)GlcNAc(b1-3)GalNAc
How it was run: as §1

[6] = target: Fuc(a1-2)[Gal(a1-4)]Gal(b1-4)GlcNAc
How it was run: as §1

[7] = target: Fuc(a1-2)[GalNAc(a1-3)]Gal(b1-4)[Fuc(a1-3)]GlcNAc(b1-3)GalNAc
How it was run: as §1

Fuc(b1-3)GlcNAc = target: Fuc(b1-3)GlcNAc
How it was run: as §1

Gal(a1-2)Gal = target: Gal(a1-2)Gal
How it was run: as §1

Gal(a1-3)Gal = target: Gal(a1-3)Gal
How it was run: as §1

Gal(a1-3)Gal(b1-4)GlcNAc = target: Gal(a1-3)Gal(b1-4)GlcNAc
How it was run: as §1

[8] = target: Gal(a1-3)[Gal(a1-4)]Gal(b1-4)GlcNAc
How it was run: as §1

[9] = target: Gal(a1-4)Gal(b1-3)GlcNAc(b1-2)Man(a1-3)[Gal(a1-4)Gal(b1-3)GlcNAc(b1-2)Man(a1-6)]Man(b1-4)GlcNAc(b1-4)GlcNAc
How it was run: as §1

Gal(b1-2)Gal = target: Gal(b1-2)Gal
How it was run: as §1

Gal(b1-3)Gal(b1-4)GlcNAc = target: Gal(b1-3)Gal(b1-4)GlcNAc
How it was run: as §1

Gal(b1-3)GalNAc = target: Gal(b1-3)GalNAc
How it was run: as §1

[10] = target: Gal(b1-3)GalNAc(a1-3)[Fuc(a1-2)]Gal(b1-4)GlcNAc
How it was run: as §1

[11] = target: Gal(b1-3)GalNAc(b1-4)Gal(b1-4)Glc
How it was run: as §1

[12] = target: Gal(b1-3)GlcNAc(b1-6)Gal(b1-4)GlcNAc
How it was run: as §1

Gal(b1-3)GlcNAc6S = target: Gal(b1-3)GlcNAc6S
How it was run: as §1

[13] = target: Gal(b1-3)[GlcNAc(b1-6)]GalNAc
How it was run: as §1

[14] = target: Gal(b1-4)GlcNAc(a1-6)Gal(b1-4)GlcNAc
How it was run: as §1

[15] = target: Gal(b1-4)GlcNAc(b1-2)Man(a1-3)[Gal(b1-4)GlcNAc(b1-2)Man(a1-6)][GlcNAc(b1-4)]Man(b1-4)GlcNAc(b1-4)[Fuc(a1-6)]GlcNAc
How it was run: as §1

[16] = target: Gal(b1-4)GlcNAc(b1-2)Man(a1-3)[Man(a1-6)]Man(b1-4)GlcNAc(b1-4)GlcNAc
How it was run: as §1

[17] = target: Gal(b1-4)GlcNAc(b1-3)Gal(b1-3)GlcNAc
How it was run: as §1

[18] = target: Gal(b1-4)GlcNAc(b1-3)Gal(b1-4)GlcNAc(b1-3)Gal(b1-4)GlcNAc(b1-3)Gal(b1-4)GlcNAc(b1-2)[Gal(b1-4)GlcNAc(b1-3)Gal(b1-4)GlcNAc(b1-3)Gal(b1-4)GlcNAc(b1-3)Gal(b1-4)GlcNAc(b1-6)]Man(a1-6)[Gal(b1-4)GlcNAc(b1-3)Gal(b1-4)GlcNAc(b1-3)Gal(b1-4)GlcNAc(b1-3)Gal(b1-4)GlcNAc(b1-2)Man(a1-3)]Man(b1-4)GlcNAc(b1-4)[Fuc(a1-6)]GlcNAc
How it was run: as §1

Gal6P(b1-4)GlcNAc = target: Gal6P(b1-4)GlcNAc
How it was run: as §1

Gal6S(b1-3)GlcNAc = target: Gal6S(b1-3)GlcNAc
How it was run: as §1

Gal6S(b1-4)GlcNAc = target: Gal6S(b1-4)GlcNAc
How it was run: as §1

[19] = target: GalNAc(a1-3)GalNAc(b1-3)Gal(a1-4)Gal(b1-4)GlcNAc
How it was run: as §1

GalNAc(b1-3)Gal = target: GalNAc(b1-3)Gal
How it was run: as §1

GalNAc(b1-4)GlcNAc6S = target: GalNAc(b1-4)GlcNAc6S
How it was run: as §1

[20] = target: Glc(a1-4)Glc(a1-4)Glc(a1-4)Glc
How it was run: as §1

Glc(a1-6)Glc(a1-6)Glc = target: Glc(a1-6)Glc(a1-6)Glc
How it was run: as §1

[21] = target: Glc(a1-6)Glc(a1-6)Glc(a1-6)Glc
How it was run: as §1

[22] = target: GlcNAc(a1-4)Gal(b1-4)GlcNAc(b1-3)Gal(b1-4)[Fuc(a1-3)]GlcNAc(b1-3)Gal(b1-4)[Fuc(a1-3)]GlcNAc
How it was run: as §1

[23] = target: GlcNAc(a1-6)Gal(b1-4)GlcNAc
How it was run: as §1

[24] = target: GlcNAc(b1-2)[GlcNAc(b1-6)]Man(a1-6)[GlcNAc(b1-2)Man(a1-3)]Man(b1-4)GlcNAc(b1-4)GlcNAc
How it was run: as §1

[25] = target: GlcNAc(b1-2)[GlcNAc(b1-6)]Man(a1-6)[GlcNAc(b1-4)][GlcNAc(b1-2)Man(a1-3)]Man(b1-4)GlcNAc(b1-4)GlcNAc
How it was run: as §1

[26] = target: GlcNAc(b1-3)Gal(b1-4)GlcNAc(b1-3)Gal(b1-4)GlcNAc(b1-3)GalNAc
How it was run: as §1

GlcNAc(b1-4)GlcNAc = target: GlcNAc(b1-4)GlcNAc
How it was run: as §1

[27] = target: GlcNAc(b1-4)GlcNAc(b1-4)GlcNAc(b1-4)GlcNAc(b1-4)GlcNAc
How it was run: as §1

[28] = target: GlcNAc(b1-6)Gal(b1-4)GlcNAc
How it was run: as §1

[29] = target: GlcNAc6S(b1-3)Gal(b1-4)GlcNAc
How it was run: as §1

[30] = target: Man(a1-2)Man(a1-2)Man(a1-6)[Man(a1-3)]Man
How it was run: as §1

[31] = target: Man(a1-2)Man(a1-3)[Man(a1-2)Man(a1-6)]Man(a1-6)[Man(a1-2)Man(a1-2)Man(a1-3)]Man
How it was run: as §1

[32] = target: Man(a1-3)[Man(a1-6)]Man(a1-6)[Man(a1-2)Man(a1-3)]Man(b1-4)GlcNAc(b1-4)GlcNAc
How it was run: as §1

[33] = target: Neu5Ac(a2-3)Gal(b1-4)GlcNAc(b1-2)Man
How it was run: as §1

[34] = target: Neu5Ac(a2-3)Gal(b1-4)GlcNAc(b1-3)Gal(b1-4)GlcNAc(b1-2)Man(a1-3)[Neu5Ac(a2-3)Gal(b1-4)GlcNAc(b1-3)Gal(b1-4)GlcNAc(b1-2)Man(a1-6)]Man(b1-4)GlcNAc(b1-4)GlcNAc
How it was run: as §1

[35] = target: Neu5Ac(a2-3)Gal(b1-4)GlcNAc(b1-6)[Neu5Ac(a2-3)Gal(b1-3)]GalNAc
How it was run: as §1

[36] = target: Neu5Ac(a2-3)Gal(b1-4)GlcNAc6S
How it was run: as §1

Neu5Ac(a2-6)Gal = target: Neu5Ac(a2-6)Gal
How it was run: as §1

[37] = target: Neu5Ac(a2-6)Gal(b1-4)GlcNAc(b1-2)Man(a1-3)[Neu5Ac(a2-6)Gal(b1-4)GlcNAc(b1-2)Man(a1-6)]Man(b1-4)GlcNAc(b1-4)[Fuc(a1-6)]GlcNAc
How it was run: as §1

[38] = target: Neu5Ac(a2-6)Gal(b1-4)GlcNAc(b1-3)Gal(b1-4)GlcNAc(b1-6)[Gal(b1-3)]GalNAc
How it was run: as §1

[39] = target: Neu5Ac(a2-6)Gal(b1-4)GlcNAc(b1-6)[Gal(b1-3)]GalNAc
How it was run: as §1

[40] = target: Neu5Gc(a2-3)Gal(b1-3)[Fuc(a1-4)]GlcNAc
How it was run: as §1

B1: VLRB.aGPA.23-GCN4-biotin (Petromyzon marinus) (protein)
chain: ACPSQCSCSGTEVNCAGKSLASVPAGIPTTTRVLYLNSNQITKLEPGVFDRLANLRELHLWGNQLVSLPPGVFDNLANLEKLWLNSNQLTSLPAGLFDRLVNLEHLGLCCMKLTELPSGAFDKLTRLKQLGLDQNQLKSIPDGAFARLPSLTHVWLHTNPWDCQCTDILYLSGWVAQHSSIVGEGWPWRHSPDSAKCSGTNTPVRAVTEASTSPSKCP
glycan array binding signal (z-score) (Fuc(a1-2)Gal): 13.2 | glycan array binding signal (z-score) (Fuc(a1-2)Gal(b1-3)GalNAc): 12.6 | glycan array binding signal (z-score) [1]: -0.082 | glycan array binding signal (z-score) [2]: -0.082 | glycan array binding signal (z-score) [3]: -0.055 | glycan array binding signal (z-score) [4]: -0.07 | glycan array binding signal (z-score) [5]: -0.083 | glycan array binding signal (z-score) [6]: -0.066 | glycan array binding signal (z-score) [7]: 0.368 | glycan array binding signal (z-score) (Fuc(b1-3)GlcNAc): -0.075 | glycan array binding signal (z-score) (Gal(a1-2)Gal): 0.157 | glycan array binding signal (z-score) (Gal(a1-3)Gal): -0.08 | glycan array binding signal (z-score) (Gal(a1-3)Gal(b1-4)GlcNAc): -0.079 | glycan array binding signal (z-score) [8]: -0.069 | glycan array binding signal (z-score) [9]: -0.073 | glycan array binding signal (z-score) (Gal(b1-2)Gal): 3.68 | glycan array binding signal (z-score) (Gal(b1-3)Gal(b1-4)GlcNAc): 0.046 | glycan array binding signal (z-score) (Gal(b1-3)GalNAc): 0.232 | glycan array binding signal (z-score) [10]: -0.083 | glycan array binding signal (z-score) [11]: 0.519 | glycan array binding signal (z-score) [12]: -0.077 | glycan array binding signal (z-score) (Gal(b1-3)GlcNAc6S): -0.09 | glycan array binding signal (z-score) [13]: -0.079 | glycan array binding signal (z-score) [14]: -0.077 | glycan array binding signal (z-score) [15]: -0.081 | glycan array binding signal (z-score) [16]: -0.076 | glycan array binding signal (z-score) [17]: -0.071 | glycan array binding signal (z-score) [18]: -0.071 | glycan array binding signal (z-score) (Gal6P(b1-4)GlcNAc): -0.084 | glycan array binding signal (z-score) (Gal6S(b1-3)GlcNAc): 0.341 | glycan array binding signal (z-score) (Gal6S(b1-4)GlcNAc): -0.083 | glycan array binding signal (z-score) [19]: -0.076 | glycan array binding signal (z-score) (GalNAc(b1-3)Gal): -0.076 | glycan array binding signal (z-score) (GalNAc(b1-4)GlcNAc6S): -0.082 | glycan array binding signal (z-score) [20]: -0.064 | glycan array binding signal (z-score) (Glc(a1-6)Glc(a1-6)Glc): -0.077 | glycan array binding signal (z-score) [21]: -0.076 | glycan array binding signal (z-score) [22]: -0.069 | glycan array binding signal (z-score) [23]: -0.087 | glycan array binding signal (z-score) [24]: -0.079 | glycan array binding signal (z-score) [25]: -0.085 | glycan array binding signal (z-score) [26]: -0.084 | glycan array binding signal (z-score) (GlcNAc(b1-4)GlcNAc): -0.088 | glycan array binding signal (z-score) [27]: -0.086 | glycan array binding signal (z-score) [28]: -0.084 | glycan array binding signal (z-score) [29]: -0.08 | glycan array binding signal (z-score) [30]: -0.059 | glycan array binding signal (z-score) [31]: -0.081 | glycan array binding signal (z-score) [32]: 0.041 | glycan array binding signal (z-score) [33]: -0.068 | glycan array binding signal (z-score) [34]: -0.005 | glycan array binding signal (z-score) [35]: -0.087 | glycan array binding signal (z-score) [36]: -0.079 | glycan array binding signal (z-score) (Neu5Ac(a2-6)Gal): -0.082 | glycan array binding signal (z-score) [37]: -0.074 | glycan array binding signal (z-score) [38]: -0.072 | glycan array binding signal (z-score) [39]: -0.077 | glycan array binding signal (z-score) [40]: -0.074
